Experimental data as given in article PMC3795721, “Screening for Protein-DNA Interactions by Automatable DNA-Protein Interaction ELISA”.

These sequences were tested against AT4G31550 (Arabidopsis thaliana, UniProt Q9SV15 228-325) (assay: DPI-ELISA; DPI-ELISA, streptavidin 384-well plate, 1-2 pmol biotinylated dsDNA per well, crude native E. coli extract, anti-His detection; buffer as in Brand et al. [46],; high values mean tight binding). Settings: tags: C-terminal His (pET-DEST42); label: 5' biotin on forward strand; dsDNA, one strand shown.
Sequence of AT4G31550 (Q9SV15 228-325): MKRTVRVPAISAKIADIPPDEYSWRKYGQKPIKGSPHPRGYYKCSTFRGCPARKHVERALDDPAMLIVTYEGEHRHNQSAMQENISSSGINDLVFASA

Sequence	binding signal [absorbance]
AAAAAAGGGTATACTCGCAGCCCCTAAAAA	0.51 ± 0.0849
AAAAAATTCAAAATGATCACTACGGGAAAA	0.545 ± 0.0778
AAAAAAGCATATCTTCAGAACTTGCCAAAA	0.625 ± 0.0778
AAAAAACTGGCGACTGCCAGTGGTAGAAAA	0.385 ± 0.0354
AAAAAAGGGAGTCATGCTTCTTGTTTAAAA	0.645 ± 0.0919
AAAAAATAGTGTGATTGGTATCCAGTAAAA	0.645 ± 0.0495
AAAAAATTCACTTTTACCTTTGTGTTAAAA	0.555 ± 0.0919
AAAAAATGGTCGATCCGCATGCAGTTAAAA	0.52 ± 0.099
AAAAAAATTACGCGGGATCGCCAAAA	0.6 ± 0.0566
AAAAAATATCATTGTTACCGTTGCTAAAAA	0.465 ± 0.12
AAAAAATTAGACGCTACACTTACGGTAAAA	0.665 ± 0.106
AAAAAAGGTAGTCACATTACGAGGGTAAAA	0.555 ± 0.0354
AAAAAAAACAAAACCTCCTAATAGCGAAAA	0.42 ± 0.113
AAAAAATTTCTATTTCATCTTTGCCCAAAA	0.72 ± 0.156
AAAAAATTCGGGACTAGTAGTGGTGAAAAA	0.605 ± 0.0778
AAAAAAAAGCGTTACATCATATGGAAAAAA	0.56 ± 0.0566
AAAAAATAAGTAACCGAACGAAACTCAAAA	0.75 ± 0.269
AAAAAAAACTCCCATACTACAACCGAAAAA	0.53 ± 0.099
AAAAAATTTGCTCTTTTGGTTTTCACAAAA	0.64 ± 0.0707

Sequence	binding signal [absorbance]
AAAAAATTCGTTTTTCGTCTTTCATTAAAA	0.7 ± 0.156
AAAAAAGGCGTCTGACTGTAACTCGTAAAA	1.43 ± 0.445
AAAAAATGAATCAATTTTTGGGCTTTAAAA	0.52 ± 0.113
AAAAAAATGATTGCCAATGCTCGCAAAAAA	0.73 ± 0.156
AAAAAAACTTTCTATTCTGGATAAGTAAAA	0.625 ± 0.134
AAAAAATCCACGACTCAGCAGCTCTTAAAA	0.68 ± 0.0707
AAAAAATAGACCCTGACCCACCATTGAAAA	0.71 ± 0.113
AAAAAAGCTGTCACTGTAGTCGGTCCAAAA	0.67 ± 0.0707
AAAAAATACTGGCTGTCTCGTTCACAAAAA	0.615 ± 0.0778
AAAAAATAATATCGATACTCATGCCCAAAA	0.685 ± 0.134
AAAAAATGTCGGCTGTTAGGATATCGAAAA	0.625 ± 0.0495
AAAAAAGTACGGATGCCCGCGCGTATAAAA	0.735 ± 0.205
AAAAAACCCCAGATTTCCAGCAGTTCAAAA	0.945 ± 0.629
AAAAAACATTGATAAAATCTCCAGGCAAAA	0.63 ± 0.141
AAAAAACCAGTCTACACCGCTGTAGGAAAA	0.705 ± 0.0919
AAAAAAATTCATGCTATTTAACCTTAAAAA	0.745 ± 0.0919
AAAAAAGCTAGTGCTGCCACCAACGTAAAA	0.535 ± 0.12
AAAAAAGTGCGTTCACGCTTGTATCTAAAA	0.69 ± 0.17
AAAAAATATTCCGCTTTTGGCTGAATAAAA	0.635 ± 0.0636
